Test results as given in PubChem BioAssay AID1159580 (chemical genetic matrix, 2015).
Values joined by “and” are separate entries in the source; they are usually repeats but may differ in a detail not shown here. Equal entries are not always repeated. In all, about 5,500 compounds went through this assay and about 2,000 (36%) were called active. Another 18% or so got no clear call; they are omitted. Cut-off read from the data, not from the text of the source: active = normalized growth mostly below about 0.91 (no sharp cut-off); inconclusive = no clear call, values can overlap the other calls; inactive = mostly above about 0.92. The list shows a part of the results.

Assay: chemical genetic growth profiling, strain panel (AID 1159580);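 note: tested at 20 µM; growth read once vehicle control cultures reached saturation at 30 °C; 1 = growth at the plate median or of vehicle wells; lower values mean less growth of the strain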
Settings: S. cerevisiae deletion strains, growth OD

Measured: normalized growth

CC(=O)N1CCN(c2ccc(OCC3CO[C@](Cn4ccnc4)(c4ccc(Cl)cc4Cl)O3)cc2)CC1 (stereo partly drawn)
active: locus YAL021C, strain ccr4, active compounds read low 0.196 | locus YAL026C, strain drs2, active compounds read low 0.0754 | locus YAL030W, strain snc1, active compounds read low 0.0875 | locus YBL061C, strain skt5, active compounds read low 0.0954 | locus YBR009C, strain hhf1, active compounds read low 0.0917 | locus YBR021W, strain FUR4, active compounds read low 0.163 | locus YBR023C, strain chs3, active compounds read low 0.0942 | locus YBR171W, strain sec66, active compounds read low 0.162 | locus YBR229C, strain ROT2, active compounds read low 0.124 | locus YBR231C, strain swc5, active compounds read low 0.0937 | locus YBR279W, strain paf1, active compounds read low 0.0988 | locus YCL011C, strain gbp2, active compounds read low 0.0885 | locus YCL016C, strain dcc1, active compounds read low 0.102 | locus YCL029C, strain bik1, active compounds read low 0.087 | locus YCL061C, strain MRC1, active compounds read low 0.0977 | locus YCL069W, strain vba3, active compounds read low 0.0793 | locus YCR088W, strain abp1, active compounds read low 0.111 | locus YDL005C, strain med2, active compounds read low 0.327 | locus YDL035C, strain GPR1, active compounds read low 0.0672 | locus YDL040C, strain nat1, active compounds read low 0.113 | locus YDL074C, strain BRE1, active compounds read low 0.157 | locus YDL101C, strain DUN1, active compounds read low 0.086 | locus YDL134C, strain PPH21, active compounds read low 0.0637 | locus YDL185W, strain tfp1, active compounds read low 0.542 | locus YDL192W, strain arf1, active compounds read low 0.156 | locus YDR001C, strain nth1, active compounds read low 0.105 | locus YDR069C, strain doa4, active compounds read low 0.228 | locus YDR101C, strain arx1, active compounds read low 0.101 | locus YDR137W, strain rgp1, active compounds read low 0.449 | locus YDR150W, strain NUM1, active compounds read low 0.0966 | locus YDR159W, strain sac3, active compounds read low 0.135 | locus YDR162C, strain NBP2, active compounds read low 0.0614 | locus YDR195W, strain ref2 0.254 | locus YDR297W, strain sur2, active compounds read low 0.1 | locus YDR318W, strain mcm21, active compounds read low 0.0866 | locus YDR334W, strain swr1, active compounds read low 0.0914 | locus YDR335W, strain msn5, active compounds read low 0.101 | locus YDR388W, active compounds read low 0.0742 | locus YDR392W, strain spt3, active compounds read low 0.106 | locus YDR502C, strain sam2, active compounds read low 0.0927 | locus YEL003W, strain gim4, active compounds read low 0.0768 | locus YEL037C, strain rad23, active compounds read low 0.129 | locus YEL061C, strain CIN8 (second series), active compounds read low 0.084 | locus YEL061C, strain CIN8, active compounds read low 0.0807 | locus YER015W, strain faa2, active compounds read low 0.0977 | locus YER016W, strain bim1, active compounds read low 0.0966 | locus YER110C, active compounds read low 0.129 | locus YER111C, strain swi4, active compounds read low 0.123 | locus YER155C, strain BEM2 (second series), active compounds read low 0.329 | locus YER155C, strain BEM2, active compounds read low 0.0986 | locus YER167W, strain BCK2, active compounds read low 0.064 | locus YFR010W, strain ubp6, active compounds read low 0.302 | locus YGL078C, strain dbp3, active compounds read low 0.908 | locus YGL086W, strain mad1, active compounds read low 0.0803 | locus YGL167C, strain pmr1, active compounds read low 0.191 | locus YGL173C, strain kem1, active compounds read low 0.226 | locus YGL227W, strain vid30, active compounds read low 0.0914 | locus YGL240W, strain doc1, active compounds read low 0.166 | locus YGL248W, strain PDE1, active compounds read low 0.0653 | locus YGL253W, strain hxk2, active compounds read low 0.0717 | locus YGR078C, strain PAC10, active compounds read low 0.0678 | locus YGR135W, strain pre9, active compounds read low 0.0918 | locus YGR229C, strain SMI1, active compounds read low 0.0729 | locus YGR252W, strain gcn5, active compounds read low 0.213 | locus YHR013C, strain ard1, active compounds read low 0.139 | locus YHR027C, strain rpn1, active compounds read low 0.174 | locus YHR030C, strain SLT2, active compounds read low 0.0646 and 0.118 | locus YHR079C, strain IRE1 (second series), active compounds read low 0.0993 | locus YHR079C, strain IRE1, active compounds read low 0.155 | locus YHR094C, strain hxt1, active compounds read low 0.0943 | locus YHR129C, strain ARP1, active compounds read low 0.0814 | locus YHR142W, strain chs7, active compounds read low 0.0981 | locus YHR200W, strain rpn10, active compounds read low 0.133 | locus YIL066C, strain RNR3, active compounds read low 0.0659 | locus YIL073C, strain SPO22, active compounds read low 0.202 | locus YIR030C, strain dcg1, active compounds read low 0.0973 | locus YJL092W, strain hpr5, active compounds read low 0.093 | locus YJL095W, strain BCK1 (second series), active compounds read low 0.0703 | locus YJL095W, strain BCK1, active compounds read low 0.0666 and 0.127 | locus YJL115W, strain asf1, active compounds read low 0.113 | locus YJL129C, strain trk1, active compounds read low 0.117 | locus YJL134W, strain LCB3, active compounds read low 0.0818 | locus YJL154C, strain vps35, active compounds read low 0.123 | locus YJL164C, strain tpk1, active compounds read low 0.0872 | locus YJL166W, strain qcr8, active compounds read low 0.0816 | locus YJL168C, strain set2, active compounds read low 0.0995 | locus YJL187C, strain SWE1 (second series), active compounds read low 0.0726
inactive: locus YIL125W, strain kgd1, active compounds read low 0.964
